Source: PubChem (several laboratories)
PrPC TRFRET: reduces human prion protein on the cell surface; inhibition, % at 13.8 µM; 370,000 compounds, 0.43% hits; cell surface PrPC, TR-FRET read-out; AID 720596; P04156; in the data active = inhibition above about 24%; also: 0% = median of the test wells and 100% = reference compound wells
3CLpro inhibitor: SARS-CoV 3CLpro protease inhibition | inhibition, % at 6 µM | AID 1706 | recombinant SARS-CoV 3CLpro, quenched FRET peptide cleavage | 290,000 compounds, 0.14% hits; in the data active = inhibition above about 12%
PrP 5UTR inh: suppresses PrP 5' UTR mRNA reporter expression; AID 488862; inhibition, % (test concentration not listed); 340,000 compounds, 0.35% hits; cell-based PrP 5' UTR mRNA reporter, plate reader; in the data active = inhibition above about 52%; also: 0 = median of the neutral control wells
Mtb hypoxia rep: reduces hypoxia-regulated biosensor signal in M. tuberculosis; fluorescence inhibition, % (concentration not given with the values); M. tuberculosis hypoxia-regulated fluorescent reporter, fluorescence; 300,000 compounds, 0.1% hits; AID 1159583; in the data active = fluorescence inhibition mostly above about 23%, no sharp cut-off; inactive = mostly below about 17%
RecA splice inh: blocks M. tuberculosis RecA intein splicing | cell-free RecA intein splicing, fluorescence | inhibition, % (test concentration not listed) | 290,000 compounds, 0.75% hits | P9WHJ3; in the data active = inhibition above about 30%;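 also: 0% = vehicle wells and 100% = reference inhibitor control wells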
Target sequence (P9WHJ3 whole entry, looked up, canonical isoform): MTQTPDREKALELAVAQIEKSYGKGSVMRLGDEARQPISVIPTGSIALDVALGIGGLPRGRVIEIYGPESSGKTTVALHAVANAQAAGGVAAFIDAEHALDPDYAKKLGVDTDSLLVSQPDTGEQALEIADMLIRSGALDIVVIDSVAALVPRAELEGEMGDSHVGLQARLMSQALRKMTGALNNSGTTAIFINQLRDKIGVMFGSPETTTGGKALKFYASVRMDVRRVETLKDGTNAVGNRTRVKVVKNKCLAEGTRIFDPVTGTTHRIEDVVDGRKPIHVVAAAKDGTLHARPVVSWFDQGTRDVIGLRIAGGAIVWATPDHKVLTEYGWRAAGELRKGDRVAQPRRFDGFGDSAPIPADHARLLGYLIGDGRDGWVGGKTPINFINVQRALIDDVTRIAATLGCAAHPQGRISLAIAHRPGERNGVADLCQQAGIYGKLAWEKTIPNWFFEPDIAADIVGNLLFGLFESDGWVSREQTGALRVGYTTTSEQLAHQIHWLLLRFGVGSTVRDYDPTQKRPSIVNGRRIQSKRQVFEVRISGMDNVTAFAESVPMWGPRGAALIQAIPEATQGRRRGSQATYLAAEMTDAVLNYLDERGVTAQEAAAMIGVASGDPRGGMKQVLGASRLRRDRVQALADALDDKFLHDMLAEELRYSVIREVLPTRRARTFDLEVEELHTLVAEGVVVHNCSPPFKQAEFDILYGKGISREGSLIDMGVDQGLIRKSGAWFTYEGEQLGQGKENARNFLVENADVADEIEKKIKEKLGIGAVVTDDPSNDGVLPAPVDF
BJeLR lethal: BJeLR cell viability loss; BJeLR (HRASV12) viability, CellTiter-Glo ATP luminescence, 48 h; inhibition, % (no concentration beside the values); 300,000 compounds, 0.17% hits; AID 1554; in the data active = inhibition above about 50%
* hit, by the source's call; / = no result shown. Shown are actives, neighbours in structure and some others; about 1.4% of the full set was active somewhere.

SMILES | PrPC TRFRET | 3CLpro inhibitor | PrP 5UTR inh | Mtb hypoxia rep | RecA splice inh | BJeLR lethal
COc1cc(CCCN2CCNCC2CC2CCCCC2)cc(OC)c1OC (stereo not given) | / | / | / | -1 | / | /
C/C(C=NNC(=O)c1cc(C)oc1C)=C\c1ccccc1 | / | / | / | 10 | / | /
COc1cc([C@@H]2c3cc4c(cc3[C@@H](NC3CCN(Cc5ccccc5)CC3)[C@H]3COC(=O)[C@H]23)OCO4)cc(OC)c1O | / | / | / | / | -5 | 86*
C#CCOCCOCCOCCNc1nc(N2CCN(C(=O)C(CCC(=O)O)n3cc(C(N)C(C)CC)nn3)CC2)nc(N2CCN(C(=O)C(C(C)CC)n3cc(C(N)CC(C)C)nn3)CC2)n1 (stereo not given) | / | / | / | 8 | / | /
CCOc1cc(C=NNc2cc(C)nc(-n3nc(C)cc3C)n2)ccc1O | / | / | / | 39* | / | /
CCOc1cc(C=C2SC(=S)NC2=O)ccc1OC(=O)c1ccco1 | / | / | / | 5 | / | /
CCOc1ccc(N=Cc2c(C)[nH]n(-c3nc4ccccc4[nH]3)c2=O)cc1 | -5 | 1 | -7 | 3 | 0 | 65*
CCOC(=O)/C(=N/Nc1ccc(Br)cc1)N1CC(C)OC(C)C1 (stereo not given) | 32* | / | -16 | 9 | / | /
COCC=CC1=CC2=CC(=O)C(C)(OC(=O)c3cnc4ccccc4n3)C(=O)C2=CN1CCCOC(C)C (stereo not given) | / | / | / | 9 | / | /
Cc1cc(C)c2nc(C)cc(N/N=C/c3ccc(O)cc3)c2c1 | -9 | -40 | -15 | / | -9 | 51*
O=C(N/N=C/c1cccnc1)c1ccc(NC(=O)C(c2ccccc2)c2ccccc2)cc1 | 13 | -3 | 4 | / | -4 | 106*
O=C(CC1SC(=NS(=O)(=O)c2ccc(F)cc2)N(c2ccccc2)C1=O)Nc1ccccc1 (stereo not given) | / | / | / | -5 | / | /
COC(=O)C1=C(c2ccccc2)CC2CCC1N2C(=O)N1CCCC1 (stereo not given) | / | / | / | -1 | / | /
Cc1ccc(/C=C2\SC(N3CCCC3)=NC2=O)cc1 | -29 | -6 | / | / | 1 | 2
Cc1cc(C(=O)N/N=C/c2cccc(OC(=O)c3ccco3)c2)n[nH]1 | 2 | -2 | -13 | / | 44* | 12
C=CC1c2cccc(C)c2N(S(=O)(=O)c2ccc(C)cc2)C(c2ccc(OC(C)=O)cc2)C1(C#N)C#N (stereo not given) | / | / | / | 6 | / | /
Oc1ccccc1N=Cc1sc2ccccc2c1Cl | 4 | 3 | -29 | 37* | 2 | -1
Cc1cccc(C)c1Nc1nnc(SCC(=O)Nc2ncc(C(F)(F)F)cc2Cl)s1 | 0 | 6 | -9 | 9 | 1 | -4
CC(=O)Nc1ccc(NC(=O)Cc2ccc(-c3ccccc3)cc2)cc1 | 8 | 0 | -27 | 3 | -1 | -2
CC(=O)NCc1ccc(C(=O)CCl)cc1 | 6 | -3 | -21 | 1 | 23 | -5
COC(=O)C1=C(c2ccccc2OCc2ccccc2)CC2CCC1N2C(=O)NCc1ccc(OC)c(OC)c1 (stereo not given) | / | / | / | -5 | / | /
CC(=O)n1cc(C2C=C(C(=O)NCc3ccccc3)OC(OCCCCO)C2)c2ccccc21 (stereo not given) | / | / | / | 7 | / | /
S=C(Nc1ccc2nsnc2c1)N1CCCCCC1 | -11 | -1 | -33 | -1 | 55* | -5
Cc1ccc2nc(N/N=C\c3ccc([N+](=O)[O-])o3)nc(-c3ccccc3)c2c1 | 1 | 2 | 2 | / | 42* | -6
O=C1Nc2ccc(Br)cc2/C1=C/C(=O)c1ccc2c(c1)OCO2 | 2 | 0 | -17 | 10 | 49* | 23
SMILES | PrPC TRFRET | 3CLpro inhibitor | PrP 5UTR inh | Mtb hypoxia rep | RecA splice inh | BJeLR lethal
COc1ccccc1/C=C1/C(=O)N(c2ccccc2)N=C1C | -2 | 2 | -11 | / | 58* | -4
O=C(C1=C(c2ccccc2)C(=O)c2ccccc2C1=O)c1ccccc1 | -4 | 3 | -18 | 7 | 36* | 32
CC(C)C(C(=O)NCc1ccccc1)N(CC1CCCO1)C(=O)CNS(=O)(=O)c1ccccc1 (stereo not given) | 5 | 6 | -5 | 8 | -2 | -10
CCN(CC)c1ccc(C=Nn2c(C)nc3ccccc3c2=O)cc1 | / | / | / | 7 | / | /
COc1ccc(C=O)cc1C1=CC(=O)CC(c2ccc(Cl)cc2)C1 (stereo not given) | / | / | / | -1 | / | /
Cc1sc(NC(=O)/C=C/C(=O)O)c(C(N)=O)c1-c1ccc(C(C)(C)C)cc1 | 10 | 5 | -3 | 14 | 61* | 8
Cc1noc(C)c1NC(=O)Nc1ccc2c(c1)CC(=O)N(C(C)CO)CC(C)C(CN(C)C(=O)Nc1cccc3ccccc13)O2 (stereo not given) | / | / | / | 15 | / | /
O=C(NCCc1ccc(Cl)cc1)c1ccc(CNc2c(N3CCOCC3)c(=O)c2=O)cc1 | -7 | 1 | -26 | 42* | -1 | 3
O=C(/C=C/c1cccc2ccccc12)c1ccncc1 | 18 | -2 | -14 | 22 | 6 | 71*
Clc1cccc(Cc2c(-c3ccco3)nc3ccc(Cl)cn23)c1 | 6 | / | / | / | / | /
CC(C)(C)OC(=O)NCCCCC(C(=O)N1CCN(C(=O)OC(C)(C)C)CC1)n1cc(C(CO)NC(=O)OC(C)(C)C)nn1 (stereo not given) | / | / | / | 0 | / | /
CN1CCS/C1=C/C=C1\SC(=S)N(CC(=O)O)C1=O | -54 | 1 | -19 | 58* | -5 | -8
CNC[C@H](CC1CCCCC1)NC[C@H](Cc1ccccc1)NCCC12CC3CC(CC(C3)C1)C2 | -3 | 4 | 5 | / | 19 | 69*
COc1ccc(CNC(=O)CN(Cc2ccccc2)S(=O)(=O)c2ccc(Cl)cc2)cc1 | 15 | 0 | -9 | 2 | 0 | 14
COC(=O)c1[nH]c2c(c1C)C(=O)CC(c1cccs1)C2 (stereo not given) | 13 | -6 | 18 | / | 1 | 51*
C#CCOCCOCCOCCNc1nc(N2CCN(C(=O)C(CCCCN)n3cc(C(N)CC(C)C)nn3)CC2)nc(N2CCN(C(=O)C(C(C)CC)n3cc(C(N)CO)nn3)CC2)n1 (stereo not given) | / | / | / | 13 | / | /
O=C(/C=C/c1cccc(Cl)c1)c1ccc([N+](=O)[O-])o1 | 0 | / | -27 | / | 1 | 107*
CC1=CC(C)(C)N(S(=O)(=O)c2ccc(C)cc2)c2cc(C)ccc21 | 4 | 2 | -45 | 0 | 9 | 55*
CC(=O)Nc1cccc(OC(=O)COc2ccc(Br)cc2)c1 | -8 | -1 | 1 | 1 | 35* | 2
Cc1cc(Br)c2c(c1)/C(=C/C(=O)c1cccs1)C(=O)N2 | 3 | 2 | -24 | 9 | 78* | 3
CC(=Cc1ccc(C(=O)O)cc1)c1ccc2c(c1)C(C)(C)CCC2(C)C | / | / | / | 1 | / | /
COC(=O)C1=C(c2cc3ccccc3s2)CC2CCC1N2C(=O)NCc1ccc(C(F)(F)F)cc1 (stereo not given) | / | / | / | 11 | / | /
COC(=O)c1ccc(-c2noc(CN(C)CCC3CCCCO3)n2)cc1 (stereo not given) | -1 | -3 | -23 | -8 | 0 | 1
COc1ccc(C=C2SC(=S)N(CCCC(=O)Nc3ccc(C(=O)O)c(O)c3)C2=O)cc1OC | -44 | / | / | / | / | /
O=C(Cn1c(=O)cnc2ccccc21)Nc1cccc(S(=O)(=O)N2CCCCC2)c1 | -16 | / | -19 | 9 | / | /
CN1CC2C3C(=O)N(Cc4ccccc4)C(=O)C3[C@](Cc3ccccc3)(C1=O)N2C(=O)c1ccc(F)cc1 (stereo not given in full) | / | / | / | 19 | / | /
COc1cc(OC)cc(-c2nnc(Sc3ccc(C=O)cc3[N+](=O)[O-])o2)c1 | / | 1 | / | / | 52* | 7
